Experiments:
Test in all cases: thermal shift delta Tm vs DMSO control; higher = stronger stabilization (binding)
Settings in all cases: 12.5 µM; protein concentration 2 µM
LOC_OS02G45750-cb003 = test system: LOC_OS02G45750-cb003
Summary of the method: (§1)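 Compounds dissolved in DMSO were added to purified rice kinase domain constructs, which had been expressed in E. coli, for differential scanning fluorimetry. Each well held 19.5 μl of 2 μM kinase in 100 mM potassium phosphate pH 7.5, 150 mM NaCl, 10% glycerol and 5 × SYPRO Orange. Fluorescence was followed from 25°C to 95°C at a rate of 0.05°C/s. Shifts in Boltzmann-fitted melting temperature are triplicate means relative to DMSO-only protein.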

LOC_OS02G54510-cb004 = test system: LOC_OS02G54510-cb004
Summary of the method: as §1

LOC_OS03G04050-cb001 = test system: LOC_OS03G04050-cb001
Summary of the method: as §1

LOC_OS03G12390-cb001 = test system: LOC_OS03G12390-cb001
Summary of the method: as §1

LOC_OS03G27990-cb004 = test system: LOC_OS03G27990-cb004
Summary of the method: as §1

LOC_OS03G50450-cb001 = test system: LOC_OS03G50450-cb001
Summary of the method: as §1

LOC_OS03G50810-cb003 = test system: LOC_OS03G50810-cb003
Summary of the method: as §1

LOC_OS04G35114-cb001 = test system: LOC_OS04G35114-cb001
Summary of the method: as §1

LOC_OS04G38480-cb003 = test system: T1, LOC_OS04G38480-cb003
T1 sequence (whole entry): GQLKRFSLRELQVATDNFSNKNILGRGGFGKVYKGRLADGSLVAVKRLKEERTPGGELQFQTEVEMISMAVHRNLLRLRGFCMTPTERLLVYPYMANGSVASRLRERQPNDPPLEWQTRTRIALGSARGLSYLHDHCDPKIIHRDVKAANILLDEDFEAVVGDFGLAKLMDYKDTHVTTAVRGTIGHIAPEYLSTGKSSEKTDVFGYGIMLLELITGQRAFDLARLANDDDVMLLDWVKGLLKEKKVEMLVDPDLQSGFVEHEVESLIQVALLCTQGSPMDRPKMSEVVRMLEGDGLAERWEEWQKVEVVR
Summary of the method: as §1

LOC_OS04G41100-cb001 = test system: T2, LOC_OS04G41100-cb001
T2 sequence (whole entry): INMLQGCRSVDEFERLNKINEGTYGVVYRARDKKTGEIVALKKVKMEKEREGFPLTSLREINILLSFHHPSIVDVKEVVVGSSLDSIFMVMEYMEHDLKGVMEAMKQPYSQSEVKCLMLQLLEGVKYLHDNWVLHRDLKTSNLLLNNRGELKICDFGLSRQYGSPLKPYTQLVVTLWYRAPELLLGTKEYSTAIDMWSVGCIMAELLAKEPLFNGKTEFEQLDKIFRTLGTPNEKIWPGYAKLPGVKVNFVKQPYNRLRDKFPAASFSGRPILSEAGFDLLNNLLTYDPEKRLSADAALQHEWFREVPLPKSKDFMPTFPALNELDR
Summary of the method: as §1

| Compound | thermal shift delta Tm (LOC_OS02G45750-cb003) [°C] | thermal shift delta Tm (LOC_OS02G54510-cb004) [°C] | thermal shift delta Tm (LOC_OS03G04050-cb001) [°C] | thermal shift delta Tm (LOC_OS03G12390-cb001) [°C] | thermal shift delta Tm (LOC_OS03G27990-cb004) [°C] | thermal shift delta Tm (LOC_OS03G50450-cb001) [°C] | thermal shift delta Tm (LOC_OS03G50810-cb003) [°C] | thermal shift delta Tm (LOC_OS04G35114-cb001) [°C] | thermal shift delta Tm (LOC_OS04G38480-cb003) [°C] | thermal shift delta Tm (LOC_OS04G41100-cb001) [°C] |
| --- | --- | --- | --- | --- | --- | --- | --- | --- | --- | --- |
| CN1CC[C@H](c2c(O)cc(O)c3c(=O)cc(-c4ccccc4Cl)oc23)[C@H](O)C1 [Flavopiridol (Alvocidib)] | 1.64 | 0.69 | 0.2 | 1.66 | 1.06 | 0.4 | 0.4 | 2.64 | 0.88 | 0.66 |
| Nc1cccc(S(=O)(=O)N2CCCN(S(=O)(=O)c3ccc4c(c3)OCCO4)CC2)c1 | 0.54 | 0.12 | 0.38 | 0.13 | 0.13 | 0.24 | 0.28 | 0.8 | 1.86 | 0.33 |
| CCN(CC)CCNC(=O)c1c(C)[nH]c(/C=C2\C(=O)Nc3ccc(F)cc32)c1C [Sunitinib] | 0 | 0.62 | 0.04 | 7.93 | 7.62 | 3.43 | 7.56 | 11 | 3.55 | 0.46 |
| CN1CCN(c2ccc3nc(-c4c(N)c5c(F)cccc5[nH]c4=O)[nH]c3c2)CC1 [Dovitinib (TKI258) Lactate] | 16.7 | 2.48 | 1.03 | 5.56 | 8.6 | 5.37 | 7.48 | 10 | 3.95 | 1.24 |
| CNC(=O)c1cc(Oc2ccc3nc(N[C@@H]4CCCC[C@H]4O)sc3c2)ccn1 | 0.99 | -0.11 | 0.37 | 0.22 | 0.15 | 0.65 | 0.6 | 0.24 | 1.59 | 0.59 |
| N#Cc1ccc(-c2c(-c3ncn[nH]3)sc(N3CCOCC3)c2C#N)c(F)c1 | 1.03 | 0.27 | 0.35 | 0.25 | 0.22 | 0 | 0.37 | 0.45 | 1.64 | 0.49 |
| C[C@@H](NC(=O)c1ncnc(N)c1Cl)c1ncc(C(=O)Nc2cc(C(F)(F)F)c(Cl)cn2)s1 | 0.64 | 6.43 | 0.36 | 0.49 | 0.28 | 0.42 | -0.01 | 0.39 | 0.76 | 0.71 |
| C[C@@H]1CN(CC(=O)Nc2ccc3c(c2)Cc2cccc(-c4cc(=O)cc(N5CCOCC5)o4)c2S3)C[C@H](C)O1 | 0.27 | -0.11 | 0.02 | 0.37 | -0.04 | 0.03 | 0.14 | 0.37 | -0.13 | 0.23 |
| COc1nccc(-c2c(-c3ccc(F)cc3)ncn2C2CCC(O)CC2)n1 (stereo not given) | 0.57 | -0.06 | 0.08 | 0.08 | 0.19 | 0.52 | 0.48 | 0.56 | 1.13 | 0.51 |
| CC(C)(C)c1ccc(S(=O)(=O)/C=C/C#N)cc1 | -0.34 | 1.26 | 0.18 | -0.99 | -0.83 | 0.05 | -1.59 | -1.78 | 1.74 | -0.39 |
| Oc1ccc(-c2nc(-c3ccc(F)cc3)c(-c3ccncc3)[nH]2)cc1 | 0.9 | 1.58 | 0.9 | 0.88 | 0.55 | 0.44 | 0.55 | 2.01 | 1.53 | 1.35 |
| CN1CCN(c2ccc(Nc3cc(-c4cccc(-n5ccc6cc(C7CC7)cc(F)c6c5=O)c4CO)cn(C)c3=O)nc2)CC1 | 0.34 | -0.3 | 0.53 | -0.21 | 0.57 | 0.67 | 0.5 | 0.26 | 1.08 | 0.45 |
| C=CC(=O)Nc1cccc(Oc2nc(Nc3ccc(N4CCN(C)CC4)cc3OC)ncc2Cl)c1 | 0.22 | 0.42 | 0.85 | 5.06 | 1.09 | 0.52 | 2.04 | 0.9 | -0.58 | 0.39 |
| Cn1cnc2c(F)c(Nc3ccc(Br)cc3F)c(C(=O)NOCCO)cc21 | 0.6 | 0.05 | 0.71 | 0.19 | 0.4 | 0.43 | 0.44 | 0 | 1.48 | 0.46 |
| CC(C)(C)S(=O)(=O)c1ccc2nccc(Nc3n[nH]c4ccc(F)cc34)c2c1 | 0.81 | 0.59 | 0.15 | 0.75 | 0.12 | -0.21 | 0.11 | 3.68 | 0.32 | 0.12 |
| O=C1c2c(O)cc(O)cc2OC(c2ccc(O)c(O)c2)C1O (stereo not given) [Taxifolin (Dihydroquercetin)] | 0.74 | -0.16 | 0.4 | 0.47 | 0.2 | 0.2 | 0.08 | 0.29 | 0.17 | 0.5 |
| O=C(O)c1ccc2c(c1)nc(Nc1cccc(Cl)c1)c1ccncc12 [Silmitasertib (CX-4945)] | 1.82 | 1.5 | 0.25 | 4.4 | 4.14 | 0.83 | 1.55 | 6.87 | 1.13 | 0.77 |
| C[C@H](Nc1ncnc2[nH]cnc12)c1cc2ccc(F)cc2nc1-c1ccccn1 | 0.75 | 0.11 | 0.38 | 0.1 | 0.16 | 0.69 | 0.49 | 0.44 | 1.43 | 0.13 |

From the supplement of paper PMC9694430
